Data published in PubChem BioAssay.
Active and inactive are the calls of the source.

Legend:
[1] = system: PRMT1 (protein arginine N-methyltransferase 1); assay: PRMT1 binders on small-molecule microarrays, primary screen, biochemical, small-molecule microarray, 635 nm fluorescence (AID 1088); conditions: small-molecule microarray binding, higher = more signal;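 note: binding of Prmt1 protein to compounds spotted on small-molecule microarray slides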
[2] = yeast growth modulation, basal conditions, primary screen, YJM789 clinical isolate, OD600, 24 h (AID 1089);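 note: growth of clinical yeast isolate S. cerevisiae YJM 789 seeded 1000 cells per well; test concentration not given here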; conditions: S. cerevisiae YJM789 growth, higher = more signal, called active from +8 up or from −8 down
[3] = fission yeast growth modulation, primary screen, strain 972, OD600, 24 h, no modulator (AID 1090);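 note: basal condition with compound alone and no growth modifier present; test concentration not given here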; conditions: S. pombe 972 growth, higher = more signal, called active from +8 up or from −8 down
[4] = S. cerevisiae growth modulation with rapamycin, primary screen, strain BY4716, OD600, 96 h (AID 1091); conditions: higher = more signal, called active from +8 up or from −8 down; note: test concentration not given here
[5] = target: Torsin-1A-interacting protein 2 (Homo sapiens) (UniProt Q8NFQ8); assay: LULL1 binders on small-molecule microarray, primary screen, cell lysate, human LULL1 lysate, 635/667 nm fluorescence (AID 1092); conditions: hLULL1 lysate binding, 635 nm fluorescence, higher = more signal;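 note: probe is lysate of COS7 cells overexpressing human LULL1; score merges per-feature 667 nm fluorescence with signal-to-noise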
Chain of Torsin-1A-interacting protein 2 (Homo sapiens) (Q8NFQ8 whole entry, looked up): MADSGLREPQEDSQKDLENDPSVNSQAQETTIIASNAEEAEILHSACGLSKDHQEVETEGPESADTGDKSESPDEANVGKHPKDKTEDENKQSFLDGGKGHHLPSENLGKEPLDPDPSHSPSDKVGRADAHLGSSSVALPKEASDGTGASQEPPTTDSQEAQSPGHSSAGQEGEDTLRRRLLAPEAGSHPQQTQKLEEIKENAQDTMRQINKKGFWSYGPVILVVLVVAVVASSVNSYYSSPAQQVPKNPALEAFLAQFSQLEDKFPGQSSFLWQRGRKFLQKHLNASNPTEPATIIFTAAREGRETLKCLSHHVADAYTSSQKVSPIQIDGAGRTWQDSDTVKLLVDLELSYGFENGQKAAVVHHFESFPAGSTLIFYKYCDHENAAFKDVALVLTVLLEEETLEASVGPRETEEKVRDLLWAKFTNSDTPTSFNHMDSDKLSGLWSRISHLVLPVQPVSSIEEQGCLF

[6] = E. coli growth modulation, two-sided OD650, primary screen, E. coli filamentation project, strain DRC41, 24 h (AID 1093); conditions: OD650, 24 h, higher = more signal, called active from +8 up or from −8 down;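 note: MC1000 strain lacking acrAB efflux and sulA so SOS filamentation is blocked; test concentration not given here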
[7] = small-molecule microarray binders of probe aLefty2, primary screen, biochemical, biotinylated probe, 635/667 nm fluorescence (AID 1094); conditions: higher = more signal;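 note: score merges spot fluorescence near 667 nm with spot signal-to-noise ratio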
[8] = system: Noggin (protein binding on small-molecule microarray); assay: Noggin binders on small-molecule microarray, primary screen, biochemical, 635/667 nm fluorescence (AID 1095); conditions: 635 nm fluorescence, higher = more signal;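 note: score merges 667 nm feature fluorescence with signal to noise over triplicate slides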
[9] = target: Neurogenic locus notch homolog protein 3 (Homo sapiens) (UniProt Q9UM47); assay: NOTCH3 binders on small-molecule microarray, primary screen, biochemical, 635/667 nm fluorescence (AID 1096); conditions: NOTCH3 binding, 635 nm fluorescence, higher = more signal
Chain of Neurogenic locus notch homolog protein 3 (Homo sapiens) (Q9UM47 whole entry, looked up): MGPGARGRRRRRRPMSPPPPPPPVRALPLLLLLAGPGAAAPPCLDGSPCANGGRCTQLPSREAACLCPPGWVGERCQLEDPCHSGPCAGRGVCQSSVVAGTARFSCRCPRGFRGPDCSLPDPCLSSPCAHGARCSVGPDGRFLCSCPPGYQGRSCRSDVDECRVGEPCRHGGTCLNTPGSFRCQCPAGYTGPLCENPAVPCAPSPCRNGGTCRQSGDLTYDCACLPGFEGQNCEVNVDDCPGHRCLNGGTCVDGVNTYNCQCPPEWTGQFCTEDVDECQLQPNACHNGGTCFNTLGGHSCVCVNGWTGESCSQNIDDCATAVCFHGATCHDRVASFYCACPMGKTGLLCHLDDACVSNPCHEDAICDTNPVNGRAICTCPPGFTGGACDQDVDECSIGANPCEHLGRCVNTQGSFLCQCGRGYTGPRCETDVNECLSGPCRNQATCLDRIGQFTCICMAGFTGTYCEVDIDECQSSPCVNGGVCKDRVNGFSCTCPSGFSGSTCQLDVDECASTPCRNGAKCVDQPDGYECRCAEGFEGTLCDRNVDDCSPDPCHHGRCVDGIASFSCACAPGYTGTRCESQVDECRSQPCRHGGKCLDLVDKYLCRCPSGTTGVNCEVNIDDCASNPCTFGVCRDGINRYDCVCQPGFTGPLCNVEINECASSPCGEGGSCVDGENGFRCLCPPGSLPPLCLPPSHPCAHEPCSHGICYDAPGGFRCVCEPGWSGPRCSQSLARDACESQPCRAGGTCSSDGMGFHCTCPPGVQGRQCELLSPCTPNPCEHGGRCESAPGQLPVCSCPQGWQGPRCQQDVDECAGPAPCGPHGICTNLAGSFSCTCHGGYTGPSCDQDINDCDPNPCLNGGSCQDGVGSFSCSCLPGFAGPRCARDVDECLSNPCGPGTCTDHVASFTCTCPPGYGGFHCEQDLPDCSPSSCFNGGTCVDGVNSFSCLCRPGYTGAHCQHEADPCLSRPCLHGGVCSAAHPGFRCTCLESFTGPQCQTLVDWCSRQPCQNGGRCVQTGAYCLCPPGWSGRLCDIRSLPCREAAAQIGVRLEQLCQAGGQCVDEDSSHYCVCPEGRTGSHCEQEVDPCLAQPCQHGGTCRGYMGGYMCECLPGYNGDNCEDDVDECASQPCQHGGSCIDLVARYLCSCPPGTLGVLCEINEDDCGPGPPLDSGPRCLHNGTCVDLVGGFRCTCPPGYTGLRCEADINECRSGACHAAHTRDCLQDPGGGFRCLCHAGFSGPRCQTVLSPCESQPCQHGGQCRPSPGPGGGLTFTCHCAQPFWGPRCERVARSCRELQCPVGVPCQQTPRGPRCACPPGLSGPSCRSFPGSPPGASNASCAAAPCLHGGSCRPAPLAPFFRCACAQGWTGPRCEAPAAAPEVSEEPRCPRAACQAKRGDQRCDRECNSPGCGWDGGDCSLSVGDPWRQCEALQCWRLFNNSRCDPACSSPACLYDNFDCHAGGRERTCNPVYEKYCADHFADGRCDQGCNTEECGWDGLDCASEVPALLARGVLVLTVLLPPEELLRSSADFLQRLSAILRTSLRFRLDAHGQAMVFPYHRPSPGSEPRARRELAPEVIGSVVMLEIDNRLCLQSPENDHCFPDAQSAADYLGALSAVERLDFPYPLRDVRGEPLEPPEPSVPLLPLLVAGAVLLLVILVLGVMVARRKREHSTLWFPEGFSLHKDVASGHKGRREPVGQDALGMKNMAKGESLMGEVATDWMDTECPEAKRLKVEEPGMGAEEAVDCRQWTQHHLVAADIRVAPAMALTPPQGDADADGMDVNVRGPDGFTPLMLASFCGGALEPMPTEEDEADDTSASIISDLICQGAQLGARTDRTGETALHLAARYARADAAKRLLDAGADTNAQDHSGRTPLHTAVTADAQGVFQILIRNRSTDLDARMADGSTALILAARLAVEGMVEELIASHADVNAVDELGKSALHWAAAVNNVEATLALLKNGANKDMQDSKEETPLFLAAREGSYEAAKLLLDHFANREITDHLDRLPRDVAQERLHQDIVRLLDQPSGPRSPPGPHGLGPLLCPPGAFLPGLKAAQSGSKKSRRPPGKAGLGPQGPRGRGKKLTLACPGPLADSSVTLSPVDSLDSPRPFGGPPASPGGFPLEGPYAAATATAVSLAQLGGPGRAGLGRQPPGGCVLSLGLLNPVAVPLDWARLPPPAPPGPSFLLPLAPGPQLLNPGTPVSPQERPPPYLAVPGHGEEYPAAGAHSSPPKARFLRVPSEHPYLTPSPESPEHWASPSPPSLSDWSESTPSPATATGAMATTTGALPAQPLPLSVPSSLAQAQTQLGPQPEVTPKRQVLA

[10] = small-molecule microarray binders of probe aEGFR, primary screen, biochemical, biotinylated probe, 635/667 nm fluorescence (AID 1097); conditions: higher = more signal;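 note: probe is a biotinylated anti-EGFR antibody binding compounds printed on slides; score combines fluorescence near 667 nm and signal to noise of each spot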
[11] = system: Plasmodium falciparum Sir2 (PF13_0152, Sir2A); assay: pfSir2 binders on small-molecule microarrays, primary screen, biochemical, small-molecule microarray, 635 nm fluorescence (AID 1098); conditions: small-molecule microarray binding, fluorescence 635 nm; higher = more signal;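 note: score merges spot fluorescence intensity with its signal-to-noise ratio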
[12] = small-molecule microarray binders of probe aDKK1, primary screen, biochemical, biotinylated probe, 635/667 nm fluorescence (AID 1099); conditions: higher = more signal;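 note: score merges 667nm spot fluorescence with signal to noise across triplicate slides; reference of the scale not given here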
[13] = small-molecule microarray binders of probe aCHRDL2, primary screen, biochemical, biotinylated probe, 635/667 nm fluorescence (AID 1100); conditions: higher = more signal
[14] = splicing luciferase reporter signal modulators, primary screen, spliceosome inhibition project, cell-based, HEK293, splice +/- reporter (AID 1101); conditions: luminescence, 24 h, higher = more signal, called active from +8 up or from −8 down;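 note: HEK293 cells carrying a splicing-competent luciferase reporter gene; test concentration not given here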
[15] = target: Fibroblast growth factor 10 (Homo sapiens) (UniProt O15520); assay: FGF10 binders on small-molecule microarrays, primary screen, biochemical, small-molecule microarray, 635 nm fluorescence (AID 1102); conditions: FGF10 binding, fluorescence 635 nm, higher = more signal
Chain of Fibroblast growth factor 10 (Homo sapiens) (O15520 whole entry, looked up): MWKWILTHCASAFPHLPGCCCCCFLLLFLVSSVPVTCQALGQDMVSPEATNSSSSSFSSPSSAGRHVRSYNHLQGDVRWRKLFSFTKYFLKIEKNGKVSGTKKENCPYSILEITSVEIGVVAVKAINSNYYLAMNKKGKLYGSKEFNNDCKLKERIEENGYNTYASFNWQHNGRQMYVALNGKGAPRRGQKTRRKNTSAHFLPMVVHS

[16] = system: glycogen synthase kinase-3 (GSK3A per assay name; protocol says GSK3B); assay: GSK3 binders on small-molecule microarrays, primary screen, biochemical, small-molecule microarray, 635 nm fluorescence, GSK3A (AID 1103); conditions: small-molecule microarray binding, fluorescence 635 nm; higher = more signal; note: the record names both GSK3A and GSK3B
[17] = target: Epidermal growth factor receptor (Homo sapiens) (UniProt P00533); assay: EGFR binders on small-molecule microarrays, primary screen, biochemical, small-molecule microarray, 635 nm fluorescence (AID 1104); conditions: EGFR binding, higher = more signal;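 note: score merges 667 nm emission intensity with spot signal to noise over triplicate slides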
Chain of Epidermal growth factor receptor (Homo sapiens) (P00533 whole entry, looked up): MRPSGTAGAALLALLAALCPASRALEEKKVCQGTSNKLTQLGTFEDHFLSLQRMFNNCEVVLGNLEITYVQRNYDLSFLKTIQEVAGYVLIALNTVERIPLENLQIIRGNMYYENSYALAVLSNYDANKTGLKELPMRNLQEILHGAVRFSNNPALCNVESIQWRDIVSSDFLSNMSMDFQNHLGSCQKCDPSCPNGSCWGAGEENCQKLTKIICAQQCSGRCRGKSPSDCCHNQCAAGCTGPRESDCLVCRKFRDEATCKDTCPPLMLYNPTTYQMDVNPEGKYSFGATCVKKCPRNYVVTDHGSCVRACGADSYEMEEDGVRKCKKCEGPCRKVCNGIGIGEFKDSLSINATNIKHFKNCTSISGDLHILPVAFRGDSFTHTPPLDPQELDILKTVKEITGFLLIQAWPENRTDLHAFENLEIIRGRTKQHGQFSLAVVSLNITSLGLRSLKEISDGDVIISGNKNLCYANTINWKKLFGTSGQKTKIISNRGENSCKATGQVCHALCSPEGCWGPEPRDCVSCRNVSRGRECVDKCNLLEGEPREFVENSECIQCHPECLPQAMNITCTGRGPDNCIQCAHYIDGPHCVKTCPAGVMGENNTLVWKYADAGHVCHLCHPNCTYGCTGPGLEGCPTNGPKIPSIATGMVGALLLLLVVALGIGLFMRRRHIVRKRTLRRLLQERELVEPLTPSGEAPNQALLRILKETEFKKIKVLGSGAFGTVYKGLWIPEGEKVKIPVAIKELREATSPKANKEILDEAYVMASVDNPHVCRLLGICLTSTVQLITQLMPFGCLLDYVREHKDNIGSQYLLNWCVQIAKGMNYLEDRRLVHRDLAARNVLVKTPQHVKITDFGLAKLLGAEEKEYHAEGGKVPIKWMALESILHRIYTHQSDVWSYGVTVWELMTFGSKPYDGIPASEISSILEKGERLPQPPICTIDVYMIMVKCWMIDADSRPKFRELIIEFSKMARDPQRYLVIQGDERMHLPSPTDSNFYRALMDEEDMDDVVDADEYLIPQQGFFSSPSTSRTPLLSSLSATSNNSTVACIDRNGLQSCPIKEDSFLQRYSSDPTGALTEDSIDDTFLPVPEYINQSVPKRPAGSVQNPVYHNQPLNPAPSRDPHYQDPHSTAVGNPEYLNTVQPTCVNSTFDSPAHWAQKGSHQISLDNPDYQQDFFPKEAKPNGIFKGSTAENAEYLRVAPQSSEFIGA

[18] = target: Follistatin-related protein 3 (Homo sapiens) (UniProt O95633); assay: FSTL3 binders on small-molecule microarrays, primary screen, biochemical, small-molecule microarray, 635 nm fluorescence (AID 1105); conditions: FSTL3 binding, higher = more signal;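 note: score merges emission near 667 nm and signal to noise per printed spot across three slides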
Chain of Follistatin-related protein 3 (Homo sapiens) (O95633 whole entry, looked up): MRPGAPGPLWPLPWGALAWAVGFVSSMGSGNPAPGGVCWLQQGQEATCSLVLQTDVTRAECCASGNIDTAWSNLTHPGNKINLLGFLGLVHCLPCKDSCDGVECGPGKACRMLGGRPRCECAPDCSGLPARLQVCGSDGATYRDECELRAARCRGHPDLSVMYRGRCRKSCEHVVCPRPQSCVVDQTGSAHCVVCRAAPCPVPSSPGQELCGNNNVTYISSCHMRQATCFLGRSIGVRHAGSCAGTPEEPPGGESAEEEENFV

[19] = target: Dickkopf-related protein 1 (Homo sapiens) (UniProt O94907); assay: DKK1 binders on small-molecule microarrays, primary screen, biochemical, small-molecule microarray, 635 nm fluorescence scan (AID 1106); conditions: DKK1 binding, higher = more signal;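 note: score merges emission near 667 nm with signal to noise over three replicate slides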
Chain of Dickkopf-related protein 1 (Homo sapiens) (O94907 whole entry, looked up): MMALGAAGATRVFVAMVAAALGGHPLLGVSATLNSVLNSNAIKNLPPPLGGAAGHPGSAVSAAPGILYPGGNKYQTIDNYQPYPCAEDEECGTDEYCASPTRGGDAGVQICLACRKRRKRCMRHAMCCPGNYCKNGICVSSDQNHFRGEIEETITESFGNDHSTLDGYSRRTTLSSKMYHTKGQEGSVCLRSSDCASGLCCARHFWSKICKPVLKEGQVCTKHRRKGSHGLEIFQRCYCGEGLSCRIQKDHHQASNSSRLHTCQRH

[20] = system: Inhibin beta A chain (activin A); assay: INHBA (activin A) binders on microarrays, primary screen, biochemical, small-molecule microarray, 635 nm fluorescence scan (AID 1107); conditions: small-molecule microarray binding, higher = more signal;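 note: mouse activin A protein probed at 4.33 µg/mL on printed slides; score merges bound-protein fluorescence near 667 nm with spot signal-to-noise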

| SMILES | composite z-score [1] | z-score [2] | z-score [3] | z-score [4] | composite z-score [5] | z-score [6] | composite z-score [7] | composite z-score [8] | composite z-score [9] | composite z-score [10] | composite z-score [11] | composite z-score [12] | composite z-score [13] | z-score [14] | composite z-score [15] | composite z-score [16] | composite z-score [17] | composite z-score [18] | composite z-score [19] | composite z-score [20] |
| --- | --- | --- | --- | --- | --- | --- | --- | --- | --- | --- | --- | --- | --- | --- | --- | --- | --- | --- | --- | --- |
| O=C1O[C@H](c2ccccc2)[C@H](c2ccccc2)N2[C@H]1[C@@H](C(=O)NC[C@H](O)c1ccccc1)[C@]1(C(=O)Nc3ccccc31)[C@H]2c1ccc(OCCO)cc1 | 1.58 | 2.12 (inactive) | 1.93 (inactive) | 5.07 (inactive) | 2.39 | -0.965 (inactive) | -0.147 | 0.234 | 0.797 | -0.0244 | 0.884 | 0.569 | 0.672 | 0.985 (inactive) | 0.745 | 1.23 | -0.0151 | 0.464 | 0.289 | 0.286 |
| CN1C(=O)C2C=CC(C(O)C3CCCCC3)N(Nc3ccc([N+](=O)[O-])cc3[N+](=O)[O-])C2C1=O (stereo not given) | 1.52 | 0.492 (inactive) | 1.19 (inactive) | 0.68 (inactive) | 3.24 | -0.632 (inactive) | 0.191 | 0.219 | 1.03 | 0.0624 | 0.912 | 0.778 | 0.906 | 1.84 (inactive) | 0.911 | 0.323 | 0.374 | 1.29 | -0.33 | 0.738 |
| O=C1O[C@@H](c2ccccc2)[C@@H](c2ccccc2)N2[C@@H](c3ccccc3OCCO)[C@]3(C(=O)Nc4ccc(C#CC5=CCCCC5)cc43)[C@@H](C(=O)Nc3nc4ccccc4s3)[C@H]12 | 1.56 | 1.37 (inactive) | 1.8 (inactive) | 2.58 (inactive) | 2.4 | 0.901 (inactive) | 0.123 | 0.82 | 0.993 | 0.0224 | 1.5 | 0.0826 | -0.0401 | -0.459 (inactive) | 1.32 | 1.29 | 0.463 | 1.23 | 0.619 | 0.137 |
| COc1ccc(CCN2C(=O)[C@@]3(Cc4ccccc42)c2ccccc2C(=O)N(Cc2ccccc2C(F)(F)F)[C@H]3c2ccc(CO)cc2)cc1 | 0.67 | 0.276 (inactive) | -0.414 (inactive) | -1.68 (inactive) | 0.568 | -2.33 (inactive) | 0.0077 | 0.451 | -0.39 | -0.276 | 0.516 | -0.19 | -0.537 | -0.856 (inactive) | 0.167 | 0.441 | 0.0283 | 0.425 | 0.622 | 0.717 |
| O=C1C[C@]2(c3ccc([N+](=O)[O-])cc3)C(=O)N(CCN3CCOCC3)c3cc(CO)ccc3[C@H]2N1C1CCCCC1 | 1.47 | -0.87 (inactive) | 0.0365 (inactive) | -1.6 (inactive) | 1.1 | 0.668 (inactive) | -0.0668 | -0.283 | -0.188 | -0.112 | 0.781 | 0.42 | 0.828 | -1.05 (inactive) | -0.142 | -0.587 | -0.517 | -0.875 | -0.877 | 0.342 |
| CC(C)c1ccc(NN2C(C(O)C(c3ccccc3)c3ccccc3)C=CC3C(=O)N(c4ccccc4)C(=O)C32)cc1 (stereo not given) | 1.56 | 0.709 (inactive) | -0.223 (inactive) | 1.04 (inactive) | 2.63 | -2.08 (inactive) | 0.0399 | 0.63 | 1.06 | 0.104 | 1.08 | 0.517 | 0.344 | 0.304 (inactive) | 1.31 | 1.26 | 0.438 | 1.06 | 0.238 | 0.203 |
| [N-]=[N+]=NCc1ccccc1C[C@]1(C(=O)NCC(O)CO)N=C(c2ccc(OCCCO)cc2)O[C@H]1c1ccccc1 (stereo not given in full) | -0.434 | -0.0234 (inactive) | 0.559 (inactive) | -1.04 (inactive) | 2.62 | 0.478 (inactive) | 0.38 | -0.918 | -1.29 | -0.0758 | -0.338 | 1.04 | 0.889 | 0.321 (inactive) | -0.337 | -0.836 | -0.886 | -0.689 | -1.37 | 0.51 |
| C=CC[C@@]1(C(=O)N(C)C)N=C(c2ccc(OCCCO)cc2)O[C@@H]1c1ccccc1N=[N+]=[N-] | 1.55 | -0.431 (inactive) | -0.0481 (inactive) | -0.0865 (inactive) | 3.57 | 0.724 (inactive) | 0.193 | 1.07 | 1.06 | 0.276 | 1.59 | 1.33 | 1.35 | -1.2 (inactive) | 0.826 | 1.2 | 0.145 | 0.884 | 0.368 | 0.636 |
| COCCOC(=O)N1C(=O)[C@@]2(c3cc(C#CC4=CCCCC4)ccc31)[C@H](C(N)=O)[C@H]1C(=O)O[C@H](c3ccccc3)[C@H](c3ccccc3)N1[C@@H]2c1ccc(OCCO)cc1 | 1.54 | 1.44 (inactive) | 1.28 (inactive) | 3.59 (inactive) | 1.6 | -0.385 (inactive) | -0.399 | 0.904 | 1.01 | -0.238 | 0.497 | -0.504 | -0.091 | 0.497 (inactive) | 1.31 | 1.1 | 0.0883 | 1.22 | 0.553 | 0.052 |
| C=CCOC(=O)[C@H]1[C@@H]2C(=O)O[C@@H](c3ccccc3)[C@@H](c3ccccc3)N2[C@@H](c2ccc(OCCOC(=O)[C@H]3C[C@H]4C(=O)N5CCC[C@H]5C(=O)N4[C@H]3c3ccc(O)cc3)cc2)[C@]12C(=O)Nc1ccc(I)cc12 | 1.53 | -0.324 (inactive) | -1.65 (inactive) | 0.0891 (inactive) | 3.64 | 1.07 (inactive) | 1.46 | 2 | 1.05 | 0.993 | 2.09 | 1.76 | 1.42 | -1.93 (inactive) | 1.47 | 1.37 | 0.429 | 1.42 | 1.97 | 1.41 |
